Source: PubChem BioAssay (NCI)
Compounds without any hit were thinned out: in the full panel of roughly 83,000, 20% have a hit.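 Activity criterion: percent growth below 10, measured after cells in 96-well plates were exposed to a single compound concentration for 48 hours.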 Calls of active or inactive are those of the source.

How the values were obtained:
Test in all cases: NCI-60 one-dose screen, 48 h (100 = growth as untreated, 0 = no growth, -100 = all killed)
Conditions in all cases: 10 µM unless noted
HCT-15 colon = system: HCT-15 colon
HT29 colon = system: HT29 colon
SNB-75 CNS = system: SNB-75 CNS
SNB-19 CNS = system: SNB-19 CNS
PC-3 prostate = system: PC-3 prostate
SK-MEL-5 melanoma = system: SK-MEL-5 melanoma
UACC-62 melanoma = system: UACC-62 melanoma
SK-MEL-28 melanoma = system: SK-MEL-28 melanoma
SK-MEL-2 melanoma = system: SK-MEL-2 melanoma
UO-31 renal = system: UO-31 renal
TK-10 renal = system: TK-10 renal
ACHN renal = system: ACHN renal
CAKI-1 renal = system: CAKI-1 renal
A498 renal = system: A498 renal
CCRF-CEM leukemia = system: CCRF-CEM leukemia
MOLT-4 leukemia = system: MOLT-4 leukemia
LOX IMVI melanoma = system: LOX IMVI melanoma
SN12C renal = system: SN12C renal
U251 CNS = system: U251 CNS
EKVX NSCLC = system: EKVX NSCLC

Measured: growth

C=C(C)CCCC(C)CC#N (configuration not stated)
inactive: HCT-15 colon 101% | HT29 colon 93.9% | SNB-75 CNS 91.3% | SNB-19 CNS 110% | PC-3 prostate 95.7% | SK-MEL-5 melanoma 99.7% | UACC-62 melanoma 111% | SK-MEL-28 melanoma 106% | SK-MEL-2 melanoma 97.4% | UO-31 renal 83.6% | TK-10 renal 99% | ACHN renal 103% | CAKI-1 renal 98.5% | A498 renal 103% | CCRF-CEM leukemia 96.1% | MOLT-4 leukemia 101%

Cc1ccc(-c2nnc(COc3ccc(-c4nnc(N)s4)cc3)o2)cc1
inactive: HCT-15 colon 81.3% | HT29 colon 81.5% | SNB-75 CNS 94.2% | SNB-19 CNS 86% | PC-3 prostate 83.9% | UACC-62 melanoma 83.2% | LOX IMVI melanoma 26% | SK-MEL-28 melanoma 98.3% | SK-MEL-2 melanoma 104% | SN12C renal 82.2% | TK-10 renal 106% | ACHN renal 107% | CAKI-1 renal 94.8% | A498 renal 103% | CCRF-CEM leukemia 47.7% | MOLT-4 leukemia 77.6%

Cc1nc2cc(Nc3nc(N4CCOCC4)nc(N4CCN(C)CC4)n3)ccc2n1Cc1ccccc1
inactive: HCT-15 colon 96% | HT29 colon 109% | SNB-75 CNS 71.2% | SNB-19 CNS 106% | PC-3 prostate 96.7% | SK-MEL-5 melanoma 97.5% | UACC-62 melanoma 102% | LOX IMVI melanoma 97.2% | SK-MEL-28 melanoma 106% | SK-MEL-2 melanoma 106% | SN12C renal 101% | UO-31 renal 81.7% | TK-10 renal 106% | ACHN renal 96.6% | CAKI-1 renal 93.3% | CCRF-CEM leukemia 96.2% | MOLT-4 leukemia 91.8%

COC(=O)[C@@H]1CCCN1C(=O)[C@@H]1CCCN1C(=O)[C@@H](Cc1c[nH]c2ccccc12)NC(=S)Nc1cc(C(F)(F)F)cc(C(F)(F)F)c1
inactive: HCT-15 colon 74.6% | HT29 colon 51.1% | SNB-75 CNS 32.7% | SNB-19 CNS 69.3% | PC-3 prostate 43.4% | UACC-62 melanoma 58.1% | LOX IMVI melanoma 23.3% | SK-MEL-28 melanoma 33.7% | SK-MEL-2 melanoma 39.9% | SN12C renal 65.7% | UO-31 renal 41.4% | TK-10 renal 83.5% | ACHN renal 61.9% | CAKI-1 renal 56.9% | A498 renal 99.6% | CCRF-CEM leukemia 19.9% | MOLT-4 leukemia 22.3%

CC(C)(C)[Si](C)(C)OC1[C@@H](COC(=O)NC(=O)CCl)O[C@@H](n2cnc3c(N)ncnc32)[C@H]1O[Si](C)(C)C(C)(C)C (some centres not stated)
active: PC-3 prostate -59.9% | LOX IMVI melanoma -94% | SN12C renal -47.5% | CCRF-CEM leukemia -48.6% | MOLT-4 leukemia -54.7%
inactive: HCT-15 colon 11.8% | HT29 colon 32.3% | SNB-75 CNS 101% | U251 CNS 53.2% | SK-MEL-5 melanoma 61.4% | UACC-62 melanoma 75.2% | SK-MEL-28 melanoma 71.8% | UO-31 renal 20% | ACHN renal 61.4% | CAKI-1 renal 19.3% | A498 renal 105%

CN1CCN(c2ccc3nc(-c4ccc5nc(-c6ccc(C(F)(F)F)cc6)[nH]c5c4)[nH]c3c2)CC1
inactive: HCT-15 colon 80.4% | HT29 colon 29.2% | SNB-75 CNS 29.6% | U251 CNS 34.7% | PC-3 prostate 30.2% | SK-MEL-5 melanoma 44.2% | UACC-62 melanoma 67.5% | SK-MEL-28 melanoma 63.2% | SK-MEL-2 melanoma 103% | EKVX NSCLC 81.6% | SN12C renal 80.3% | TK-10 renal 101% | ACHN renal 55.6% | CAKI-1 renal 43% | CCRF-CEM leukemia 21.2% | MOLT-4 leukemia 47.2%
active: LOX IMVI melanoma -85.8%

COc1ccc(-n2ncc3c2ccc2cc(S(=O)(=O)c4ccccc4)c(=O)n(C)c23)cc1
inactive: HCT-15 colon 92% | HT29 colon 81.2% | SNB-75 CNS 49.6% | SNB-19 CNS 92.7% | PC-3 prostate 86.7% | SK-MEL-5 melanoma 95.9% | UACC-62 melanoma 87.8% | LOX IMVI melanoma 86% | SK-MEL-28 melanoma 91.2% | SK-MEL-2 melanoma 96.3% | SN12C renal 101% | UO-31 renal 94.4% | TK-10 renal 86.3% | ACHN renal 75.4% | CAKI-1 renal 89.3% | A498 renal 70.5% | CCRF-CEM leukemia 96.6% | MOLT-4 leukemia 103%

ONc1nc(NO)c2[nH]cnc2n1
inactive: HCT-15 colon 89.9% | HT29 colon 109% | SNB-75 CNS 88.6% | SNB-19 CNS 112% | PC-3 prostate 69.2% | SK-MEL-5 melanoma 102% | LOX IMVI melanoma 26% | SK-MEL-28 melanoma 91% | SK-MEL-2 melanoma 96% | SN12C renal 80.7% | UO-31 renal 52.6% | ACHN renal 60.9% | CAKI-1 renal 64.1% | A498 renal 78.7% | CCRF-CEM leukemia 12.7%
active: MOLT-4 leukemia 9.57%

CCOC(=O)c1sc(NC(=O)CN2CCC(Cc3ccccc3)CC2)nc1C
inactive: HCT-15 colon 92.9% | HT29 colon 79.8% | SNB-75 CNS 109% | SNB-19 CNS 104% | PC-3 prostate 93.1% | UACC-62 melanoma 114% | LOX IMVI melanoma 96.7% | SK-MEL-28 melanoma 110% | SK-MEL-2 melanoma 133% | SN12C renal 106% | UO-31 renal 80.4% | TK-10 renal 106% | ACHN renal 107% | CAKI-1 renal 99.4% | A498 renal 100% | MOLT-4 leukemia 84.3%

COc1cc(Cn2cc(F)c(=O)[nH]c2=O)cc(OC)c1
inactive: HCT-15 colon 103% [50 µM] | HT29 colon 110% [50 µM] | SNB-75 CNS 91.2% [50 µM] | U251 CNS 106% [50 µM] | PC-3 prostate 101% [50 µM] | SK-MEL-5 melanoma 103% [50 µM] | UACC-62 melanoma 97.5% [50 µM] | LOX IMVI melanoma 86.2% [50 µM] | SK-MEL-28 melanoma 109% [50 µM] | SK-MEL-2 melanoma 114% [50 µM] | EKVX NSCLC 98.6% [50 µM] | SN12C renal 98.9% [50 µM] | UO-31 renal 75.3% [50 µM] | ACHN renal 101% [50 µM] | CAKI-1 renal 92.9% [50 µM] | A498 renal 98.2% [50 µM] | CCRF-CEM leukemia 103% [50 µM] | MOLT-4 leukemia 103% [50 µM]

NS(=O)(=O)c1cc(Br)c2c(c1)S(=O)(=O)NCN2
inactive: HCT-15 colon 112% | HT29 colon 103% | SNB-75 CNS 117% | U251 CNS 107% | PC-3 prostate 105% | SK-MEL-5 melanoma 111% | UACC-62 melanoma 111% | LOX IMVI melanoma 113% | SK-MEL-28 melanoma 110% | SK-MEL-2 melanoma 102% | EKVX NSCLC 120% | SN12C renal 104% | UO-31 renal 96.7% | TK-10 renal 110% | ACHN renal 111% | CAKI-1 renal 94.9% | A498 renal 115% | CCRF-CEM leukemia 99.7% | MOLT-4 leukemia 87.5%

COc1ccc(C(=O)C2=CC(=O)C(=O)C2)cc1OC
inactive: HCT-15 colon 96.2% | HT29 colon 98.1% | SNB-75 CNS 90.8% | SNB-19 CNS 105% | PC-3 prostate 94.5% | SK-MEL-5 melanoma 103% | LOX IMVI melanoma 101% | SK-MEL-28 melanoma 112% | SK-MEL-2 melanoma 101% | SN12C renal 109% | UO-31 renal 91.5% | TK-10 renal 98.7% | ACHN renal 103% | CAKI-1 renal 97.4% | A498 renal 94.3% | CCRF-CEM leukemia 95.3% | MOLT-4 leukemia 101%

N#CCCN1CCN(CCC#N)C1=S
inactive: HCT-15 colon 106% | HT29 colon 98.6% | SNB-75 CNS 95.6% | U251 CNS 101% | PC-3 prostate 99.6% | SK-MEL-5 melanoma 110% | UACC-62 melanoma 91.4% | LOX IMVI melanoma 104% | SK-MEL-28 melanoma 122% | SK-MEL-2 melanoma 93.4% | EKVX NSCLC 102% | SN12C renal 95.2% | TK-10 renal 98.1% | ACHN renal 102% | CAKI-1 renal 86.4% | A498 renal 87.9% | CCRF-CEM leukemia 111% | MOLT-4 leukemia 103%

COC(=O)[C@H]1CCCN1C(=O)[C@H]1CCCN1C(=O)[C@@H](Cc1c[nH]c2ccccc12)NC(=S)Nc1cc(C(F)(F)F)cc(C(F)(F)F)c1
inactive: HCT-15 colon 55.5% | HT29 colon 39% | SNB-75 CNS 40.3% | SNB-19 CNS 36.8% | PC-3 prostate 34% | UACC-62 melanoma 58.7% | SK-MEL-28 melanoma 53% | SK-MEL-2 melanoma 93.2% | SN12C renal 43.2% | TK-10 renal 78.4% | ACHN renal 44.3% | CAKI-1 renal 28.5% | A498 renal 56% | CCRF-CEM leukemia 36% | MOLT-4 leukemia 21.2%

FC(F)(F)c1cc(CNc2ncc(Br)c(Cl)n2)cc(C(F)(F)F)c1
inactive: HCT-15 colon 97.7% | HT29 colon 106% | SNB-75 CNS 95.4% | SNB-19 CNS 112% | PC-3 prostate 92.2% | SK-MEL-5 melanoma 97.3% | UACC-62 melanoma 103% | LOX IMVI melanoma 90.5% | SK-MEL-28 melanoma 102% | SK-MEL-2 melanoma 94% | SN12C renal 99.7% | UO-31 renal 83.3% | TK-10 renal 97.9% | ACHN renal 104% | A498 renal 96.7% | CCRF-CEM leukemia 83.2% | MOLT-4 leukemia 86%

CC(=O)OC[C@H](O)[C@@]1(O)CC[C@H]2[C@@H]3CCC4=CC(=O)CC[C@]4(C)[C@H]3[C@@H](O)C[C@@]21C
inactive: HCT-15 colon 105% | HT29 colon 101% | SNB-75 CNS 117% | U251 CNS 111% | PC-3 prostate 95.4% | SK-MEL-5 melanoma 101% | UACC-62 melanoma 104% | LOX IMVI melanoma 103% | SK-MEL-28 melanoma 114% | EKVX NSCLC 87.3% | SN12C renal 85.9% | UO-31 renal 78% | TK-10 renal 112% | ACHN renal 111% | CAKI-1 renal 85.5% | CCRF-CEM leukemia 89.4% | MOLT-4 leukemia 89%

Cc1nn(-c2ccccc2)c2nc3nc4c(c(N)c3c(-c3ccc(Cl)cc3)c12)CCC4
inactive: HCT-15 colon 76.5% | HT29 colon 55.2% | SNB-75 CNS 86.2% | SNB-19 CNS 111% | PC-3 prostate 88.2% | SK-MEL-5 melanoma 99.4% | UACC-62 melanoma 102% | LOX IMVI melanoma 62.5% | SK-MEL-28 melanoma 96.9% | SK-MEL-2 melanoma 96.8% | SN12C renal 105% | TK-10 renal 105% | ACHN renal 51.1% | CAKI-1 renal 93.1% | A498 renal 92.4% | CCRF-CEM leukemia 21.7% | MOLT-4 leukemia 90.4%
